According to PubChem BioAssay (Tox21):
Several values for one entry are separate records, joined by “and”; a condition that tells them apart may be missing. Equal values may be shown once. Results filed as inconclusive are left out. Where a call stands in place of a potency, no number is given. Some structures have more than one record in an assay (separate samples or runs), and their calls can disagree. Activity calls are given as the source filed them. Unless noted, calls come from the whole dose curve; as a rule, active = well fitted curve in the direction sought with a large enough effect in the repeat runs; inconclusive = weak or mixed curves; inactive = no such curve, though single readings can be large; an effect the other way counts as inactive or inconclusive.

What was measured:
[1] = qHTS assay to identify small molecule antagonists of the vitamin D receptor (VDR) signaling pathway - cell viability counter screen (AID 743225); note: nearly all actives have a fitted effect of over 50% in size; note: potency is the fitted concentration of half-maximal effect
How it was run: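 Same-well multiplex: following 16 h treatment of HEK 293T cells carrying a UAS-driven beta-lactamase reporter with compound and agonist (3 nM final), and a 2 h FRET substrate step, CellTiter-Glo was added and luminescence read after 30 min.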

[2] = qHTS assay to identify small molecule agonists of the NFkB signaling pathway - cell viability counter screen (AID 1159515; calls by dose curve; note: nearly all actives have a fitted effect of over 55% in size; note: potency is the fitted concentration of half-maximal effect)
How it was run: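 Counter screen run alongside the NFkB-bla agonist assay: ME-180 reporter cells exposed to compounds for 5 hr, then lysed with CellTiter-Glo in the same wells. Luminescence, read after 30 min, reflects viable cells.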

[3] = qHTS assay to identify small molecule agonists of the endoplasmic reticulum stress response signaling pathway - cell viability counter screen (AID 1159517; calls by dose curve; note: nearly all actives have a fitted effect of over 50% in size; note: potency is the fitted concentration of half-maximal effect)
How it was run: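 Steps: seed 1,500 ESRE-bla HeLa cells per well; incubate overnight at 37 C, 5% CO2; add compounds in DMSO for 5 hr; run FRET substrate 2 hr RT; add CellTiter-Glo, wait 30 min, read luminescence.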

[4] = qHTS assay to identify small molecule antagonists of the retinoid-related orphan receptor gamma (ROR-gamma) signaling pathway - cell viability counter screen (AID 1159520); note: nearly all actives have a fitted effect of over 50% in size; note: potency is the fitted concentration of half-maximal effect
How it was run: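 Tet-on ROR gamma CHO cells were given compounds for 2 hr, then doxycycline hyclate at 1 uM final, and incubated 16 hr at 37 C. Viability was measured as ATP content by CellTiter-Glo luminescence.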

[5] = molecular target: Nuclear receptor ROR-gamma (Homo sapiens) (UniProt P51449); experiment: qHTS assay to identify small molecule antagonists of the retinoid-related orphan receptor gamma (ROR-gamma) signaling pathway (AID 1159521; note: nearly all actives have a fitted effect of over 50% in size; note: potency is the fitted concentration of half-maximal effect)
How it was run: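 Inducible-expression reporter assay: doxycycline (1 uM final) switched on RORγ in CHO cells bearing a ROR response element-luciferase construct, with test compounds present from 2 h beforehand. Decreased luminescence after 16 h defined antagonist activity.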

[6] = qHTS assay to identify small molecule agonists of the AP-1 signaling pathway - cell viability counter screen (AID 1159525; calls by dose curve; note: nearly all actives have a fitted effect of over 55% in size; note: potency is the fitted concentration of half-maximal effect)
How it was run: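 Same-well cytotoxicity counter screen of the Tox21 10K library in ME-180 cells. The readout is ATP-dependent luminescence after 5 h compound treatment. Data are normalised to DMSO and tetra n-octyl ammonium bromide controls.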

[7] = molecular target: Retinoic acid receptor RXR-alpha (Homo sapiens) (UniProt P19793); experiment: qHTS assay to identify small molecule agonists of the RXR signaling pathway (AID 1159527; calls by dose curve; note: nearly all actives have a fitted effect of over 35% in size; note: potency is the fitted concentration of half-maximal effect)
How it was run: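 Compounds in DMSO were added to RXR-alpha-UAS-bla HEK 293T cells kept in 2% charcoal-stripped serum, and incubated 16 hr at 37 C with 5% CO2. Reporter signal came from a 2 hr B/G FRET substrate step.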

[8] = qHTS assay to identify small molecule agonists of the RXR signaling pathway - cell viability counter screen (AID 1159529); note: nearly all actives have a fitted effect of over 50% in size; note: potency is the fitted concentration of half-maximal effect
How it was run: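 Counter screen: CellTiter-Glo luminescence. Cells: RXR-alpha-UAS-bla HEK 293T. Medium: 2% charcoal-stripped FBS. Treatment: 16 h, 37 C. Reagent incubation: 30 min, RT.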

[9] = qHTS assay to identify small molecule antagonists of the retinoid acid receptor (RAR) signaling pathway - cell viability counter screen (AID 1159551); note: nearly all actives have a fitted effect of over 35% in size; note: potency is the fitted concentration of half-maximal effect
How it was run: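 Measured by luminescent ATP detection, viability reflects C3RL4 cells treated 6 h at 37 C with test chemicals in the presence of 1 uM (final) retinol.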

[10] = qHTS assay to identify small molecule antagonists of the retinoic acid receptor (RAR) signaling pathway (AID 1159552; note: nearly all actives have a fitted effect of over 50% in size; note: potency is the fitted concentration of half-maximal effect)
How it was run: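 Antagonism of retinol-induced RARE reporter activity was measured in C3RL4 cells. Exposure to compounds and 1 uM final retinol lasted 6 hr at 37 C, with luminescence as endpoint.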

[11] = qHTS assay to identify small molecule agonists of the retinoic acid receptor (RAR) signaling pathway (AID 1159553)
How it was run: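 6 hr compound exposure (DMSO vehicle) of overnight-plated C3RL4 RARE-luc cells at 37 C; luminescence quantified after 30 min RT with luciferase reagent.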

[12] = qHTS assay to identify small molecule agonists of the vitamin D receptor (VDR) signaling pathway - cell viability counter screen (AID 743224); note: nearly all actives have a fitted effect of over 50% in size; note: potency is the fitted concentration of half-maximal effect
How it was run: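 Counter screen for cytotoxicity: VDR-bla cells at 2,000 cells/well, 16 h compound exposure, then CellTiter-Glo luminescence after the beta-lactamase measurement.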

[13] = qHTS assay to identify small molecule agonists of the endoplasmic reticulum stress response signaling pathway (AID 1159516; active = well fitted activation curve with a large enough effect in the signal ratio in the repeat runs, not every such curve was filed as active; the % refers to the signal ratio)
How it was run: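 For this screen, HeLa cells stably carrying beta-lactamase under the ER stress response element received test compounds, positive controls or DMSO for 5 hr at 37 C; B/G FRET substrate was then added and dual-wavelength emission recorded.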

[14] = qHTS assay to identify small molecule agonists of the AP-1 signaling pathway (AID 1159526; calls by dose curve)

Chain of Retinoic acid receptor RXR-alpha (Homo sapiens) (P19793 whole entry, looked up): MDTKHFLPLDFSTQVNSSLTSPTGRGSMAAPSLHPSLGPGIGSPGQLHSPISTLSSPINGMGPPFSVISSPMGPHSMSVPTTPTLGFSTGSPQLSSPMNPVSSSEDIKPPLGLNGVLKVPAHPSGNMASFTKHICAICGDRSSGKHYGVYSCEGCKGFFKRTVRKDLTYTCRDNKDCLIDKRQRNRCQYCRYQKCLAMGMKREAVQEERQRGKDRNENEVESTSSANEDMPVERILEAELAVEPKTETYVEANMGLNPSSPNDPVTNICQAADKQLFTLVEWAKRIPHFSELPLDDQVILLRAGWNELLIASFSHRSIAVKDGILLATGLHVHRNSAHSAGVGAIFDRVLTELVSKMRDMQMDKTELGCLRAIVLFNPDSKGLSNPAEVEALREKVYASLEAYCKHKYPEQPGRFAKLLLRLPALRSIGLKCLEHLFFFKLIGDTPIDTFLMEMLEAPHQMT

SMILES	Potency [1]	Potency [2]	Potency [3]	Potency [4]	Potency [5]	Potency [6]	Potency [7]	Potency [8]	Potency [9]	Potency [10]	Potency [11]	Potency [12]	Potency [13]	Potency [14]
CN1C(=O)[C@@H](NC(=O)c2cc3ccccc3[nH]2)N=C(c2ccccc2)c2ccccc21	inactive	inactive	inactive	inactive	inactive	inactive	inactive	inactive	inactive	inactive	inactive	–	–	–
ClC1=C(Cl)[C@]2(Cl)[C@H]3[C@H]([C@@H]4C=C[C@H]3C4)[C@@]1(Cl)C2(Cl)Cl	inactive	54.9 µM (active)	21.8 µM (active) and 49 µM (active)	61 µM (active)	54.4 µM (active)	38.9 µM (active)	inactive	49 µM (active)	inactive	–	–	inactive and 54.9 µM (active)	–	–
COC(=O)N(OC)c1ccccc1COc1ccn(-c2ccc(Cl)cc2)n1	–	inactive	–	–	0.273 µM (active)	–	–	inactive	–	–	inactive	–	inactive	–
COP(=O)(OC)Oc1ccc([N+](=O)[O-])cc1	inactive	inactive	inactive	inactive	inactive	inactive	–	inactive	inactive	inactive	inactive	–	–	inactive
C[C@]12C/C(=C/O)C(=O)C[C@@H]1CC[C@@H]1[C@@H]2CC[C@@]2(C)[C@H]1CC[C@]2(C)O	inactive	inactive	24.8 µM (active) and 16.9 µM (active)	61.7 µM (active)	30.9 µM (active) and 29.8 µM (active)	inactive	–	24.8 µM (active)	inactive	24.6 µM (active) and 26.6 µM (active)	–	inactive	–	inactive
Nc1cc(Cl)ccc1Cl	inactive	inactive	inactive	inactive	inactive	inactive	inactive	inactive	inactive	–	–	inactive	–	inactive
BrCC(Br)(Br)Br	inactive	inactive	inactive	50.3 µM (active)	inactive	inactive	inactive	inactive	inactive	inactive	–	inactive	–	inactive
CC(C)=CC1C(C(=O)OC(C#N)c2cccc(Oc3ccccc3)c2)C1(C)C (centres undefined)	–	inactive	inactive	inactive	inactive	inactive	–	inactive	inactive	–	–	inactive	–	inactive
CC(C)c1c(CN(C)C(C)Cc2ccccc2)n(C)n(-c2ccccc2)c1=O (centres undefined)	inactive	inactive	–	–	–	inactive	–	inactive	inactive	inactive	inactive	inactive	inactive	inactive
OCC(Br)CBr (centres undefined)	inactive	inactive	–	–	–	inactive	inactive	inactive	inactive	–	–	–	inactive	inactive
Cc1nn(-c2cc(NS(C)(=O)=O)c(Cl)cc2Cl)c(=O)n1C(F)F	inactive	inactive	inactive	inactive	inactive	inactive	inactive	inactive	inactive	–	–	inactive	–	inactive
O=C(NC(=O)c1c(F)cccc1F)Nc1ccc(Oc2ccc(C(F)(F)F)cc2Cl)cc1F	inactive	inactive	–	–	24.3 µM (active)	inactive	–	–	inactive	–	–	–	inactive	–
BrCCCBr	inactive	inactive	inactive	inactive	inactive	inactive	inactive	inactive	inactive	inactive	inactive	inactive	–	inactive
Cc1cc(C2CC2)nc(Nc2ccccc2)n1	inactive	inactive	–	–	inactive	–	–	–	–	inactive	–	–	inactive	–
COC(=O)/C=C(\C)OP(=O)(OC)OC	inactive	inactive	inactive	inactive	inactive	inactive	inactive	inactive	inactive	inactive	–	inactive	–	inactive
CCC[CH2][Sn]([CH2]CCC)([CH2]CCC)[CH2]CCC	49 µM (active)	30.9 µM (active)	21.9 µM (active)	10.9 µM (active)	6.11 µM (active)	21.9 µM (active)	0.0871 µM (active)	21.9 µM (active)	43.3 µM (active)	9.69 µM (active)	inactive	–	–	–
CCC[CH2][Sn]([CH2]CCC)([O]C(C)=O)[O]C(C)=O	inactive	11.1 µM (active)	–	–	0.0692 µM (active)	–	–	–	inactive	0.138 µM (active)	–	–	inactive	–
CCOP(=S)(NC(C)C)Oc1ccccc1C(=O)OC(C)C (centres undefined)	inactive	inactive	–	–	21.7 µM (active)	–	–	–	inactive	54.5 µM (active)	–	inactive	inactive	inactive
CCc1cccc(C)c1N(C(=O)CCl)[C@@H](C)COC	–	inactive	–	–	–	inactive	–	inactive	inactive	–	inactive	inactive	inactive	inactive
C#CC1(O)CCCCC1	inactive	inactive	inactive	inactive	inactive	inactive	inactive	inactive	inactive	inactive	–	–	–	inactive
CCC1COC(Cn2cncn2)(c2ccc(Cl)cc2Cl)O1 (centres undefined)	inactive	inactive	–	–	–	inactive	–	inactive	inactive	–	inactive	inactive	inactive	inactive
CO/N=C(/C1=NOCCO1)c1ccccc1Oc1ncnc(Oc2ccccc2Cl)c1F	–	inactive	–	–	0.968 µM (active)	–	–	inactive	inactive	–	–	–	inactive	inactive
